The target in one assay is MPHOSPH9. In words: pooled miR-30 sensor sort-seq; sequence = guide strand. The settings on record: shRNA.
The sequence TTGCTTGTGAAAATGAGTCTAT showed a sensor-assay potency score (higher = more potent) of -0.111.
TTGAGCTTCTTTATCATCTGAG came in with a sensor-assay potency score (higher = more potent) of 0.656.
Consider TTTGGTGACACATCTGTGGAAG, for which the sensor-assay potency score (higher = more potent) was -0.32.
TTGTTTAGAAACAAGCTGCTTC had a sensor-assay potency score (higher = more potent) of 0.601.
The same measure, in the same setting: then TTCATCTACAGTGTTGACCGAG, with 0.377; and TAGATCTTGAACCTCCATCTTC, with -0.263; and TATTTGTTTAGAAACAAGCTGC, with 0.128.
TTGTTGATGAACTTCCAGGTGA: the sensor-assay potency score (higher = more potent) is -0.421.
For TTAAAGACACATGACACTCTTC, the sensor-assay potency score (higher = more potent) is 0.499.
The sequence TTTATCAACAAGCTTGTTGATG yielded a sensor-assay potency score (higher = more potent) of -0.498.
Same read-out and setting: to TTACAATGTAGAACAAGTCTAT belongs 0.128.
TAACGTAGGATCTAGAGTCAGG had a sensor-assay potency score (higher = more potent) of -0.553.

The next assay concerns the target MPST. The assay is described as above. To be noted: shRNA.
Sequence TACCACTCCACCCAGGAGCCAT had a sensor-assay potency score (higher = more potent) of -1.23.
As to TTCTCCTGGAACAGATGGCGGA, the sensor-assay potency score (higher = more potent) is -0.871.
On the same count and under the same terms, then TAGGTCTTGATGAAGGCGGGGT, with 0.122; and TCGTAGGTCTTGATGAAGGCGG, with -0.615; and TTAGACAGGTCCACTTTCTTCT, with 0.441.
Take TGAAGAAACACTCTCTTGGTGA: the sensor-assay potency score (higher = more potent) was -0.0211.
For TGAGTGAAGAAACACTCTCTTG, the sensor-assay potency score (higher = more potent) was -1.53.
Turning to TCGATGTCGAAGAAAGCGGCGC, the sensor-assay potency score (higher = more potent) is -0.934.
Regarding TTCTCCTTGATGTCCTCGTAGG, the sensor-assay potency score (higher = more potent) is -1.08.
Regarding TTGATGTCCTCGTAGGTCTTGA, the sensor-assay potency score (higher = more potent) is -0.443.
In the case of TCGTAGATCACGACGTGGGTGG, the sensor-assay potency score (higher = more potent) is -0.279.
Turning to TTGAGTGAAGAAACACTCTCTT, the sensor-assay potency score (higher = more potent) stood at 0.653.

In another assay the target is MPZL1. The assay is described as above. To be noted: shRNA.
TTTCTATGTTGATTGATGCATC yielded a sensor-assay potency score (higher = more potent) of -0.949.
TTGACATCACAGATATAGGTGC gave a sensor-assay potency score (higher = more potent) of 0.0652.
The sequence TACACCACAGACTCTGACTTGT displayed a sensor-assay potency score (higher = more potent) of 0.413.
TTTGACATCACAGATATAGGTG had a sensor-assay potency score (higher = more potent) of 0.376.
TAACTGTGCATATATGACTGGG displayed a sensor-assay potency score (higher = more potent) of -0.763.
In turn, TATTTATACATATCCTTTGTAC returned a sensor-assay potency score (higher = more potent) of -0.807.
Still for that read-out and setting: to TTTTCTATGTTGATTGATGCAT belongs -0.358.
The sequence TTTTTCTACGACATAGAGCCTA yielded a sensor-assay potency score (higher = more potent) of -0.173.
Turning to TTTTCTACGACATAGAGCCTAA, the sensor-assay potency score (higher = more potent) is -0.79.
TATTCTCTTAATTCTTTCGGAT gave a sensor-assay potency score (higher = more potent) of -0.74.
TTGTGTACCATTTGCCACGAAG came in with a sensor-assay potency score (higher = more potent) of -1.44.
ATATTTTCTATGTTGATTGATG: the sensor-assay potency score (higher = more potent) is -0.933.

These data come from the OligoGym collection.
Further: reference of the scale not given here.
